Reference: PubChem BioAssay (EPA / NIEHS)
Activity calls are given as the source filed them. Rule for the calls: active = hit-call score of the fitted dose curve at least 0.9, where 1 is the maximum; inactive = score below 0.9.

Read-out: Urokinase-type plasminogen activator receptor (uPAR), PLAUR (gene 5329)
Test: BSK_CASM3C_uPAR: BioMAP Diversity Plus: CASM3C Assay for Urokinase-type plasminogen activator receptor (uPAR) Biomarker Activity (AID 2283054);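 note: cell-surface uPAR protein level quantified by ELISA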
Conditions: primary human coronary artery smooth muscle cells; actives raise or lower the signal

Structure (SMILES) | outcome | AC50
CN(c1nccc(=O)[nH]1)C1CCN(c2nc3ccccc3n2Cc2ccc(F)cc2)CC1 | inactive | 
CCCCCCCCCCCCCCCC(=O)OC/C=C(C)/C=C/C=C(C)/C=C/C1=C(C)CCCC1(C)C | inactive | 
CC(=O)c1c(C)c([N+](=O)[O-])c(C(C)(C)C)c([N+](=O)[O-])c1C | inactive | 
CC(=O)C1(C)CC2=C(CCCC2(C)C)CC1C (stereo unspecified) |  | 12.3 µM (active)
Oc1c(Cl)cc(Cl)c(Cl)c1Cc1c(O)c(Cl)cc(Cl)c1Cl |  | 1.97 µM (active)
CCN(CC)C(=O)N(CC)CC | inactive | 
CC1(C)C2=CCCC(C)(C)[C@]23CC[C@H]1C3 |  | 20 µM (active)
COc1ccc(CCN2CCC(Nc3nc4ccccc4n3Cc3ccc(F)cc3)CC2)cc1 | inactive | 
COc1ccc(OC)c(N=Nc2c(O)ccc3ccccc23)c1 | inactive | 
CC(C)(C)CC(C)(C)c1ccc(OCCOCC[N+](C)(C)Cc2ccccc2)cc1 |  | 7.34 µM (active)
O=C1OC2(c3ccccc31)c1ccc(O)c(Br)c1Oc1c2ccc(O)c1Br | inactive | 
c1ccc2cc(Nc3ccc(Nc4ccc5ccccc5c4)cc3)ccc2c1 | inactive | 
C1=CC2C3C=CC(C3)C2C1 (stereo unspecified) | inactive | 
O=C1c2ccccc2C(=O)c2c(O)ccc(O)c21 |  | 4.99 µM (active)
C=CC(C)(O)CCC=C(C)C (stereo unspecified) | inactive | 
C=C(C)C(=O)OCCOCCOCCOCCOC(=O)C(=C)C | inactive | 
CS(=O)(=O)OCCCCOS(C)(=O)=O | inactive | 
CCCCN(CCCC)C(=O)N(CCCC)CCCC |  | 20 µM (active)
Cc1cc(CCC(=O)OCCOCCOCCOC(=O)CCc2cc(C)c(O)c(C(C)(C)C)c2)cc(C(C)(C)C)c1O | inactive | 
CC(CN=Cc1ccccc1O)N=Cc1ccccc1O (stereo unspecified) | inactive | 
C=C(C)C(=O)OCC(CC)(COC(=O)C(=C)C)COC(=O)C(=C)C | inactive | 
CS(=O)(=O)c1ccc(C2=C(c3ccccc3)C(=O)OC2)cc1 | inactive | 
CCC(C)c1cc([N+](=O)[O-])cc([N+](=O)[O-])c1OC(=O)OC(C)C (stereo unspecified) |  | 24.3 µM (active)

Read-out: Vascular cell adhesion molecule 1 (VCAM1), VCAM1 (gene 7412)
Test: BSK_CASM3C_VCAM1: BioMAP Diversity Plus: CASM3C Assay for Vascular cell adhesion molecule 1 (VCAM1) Biomarker Activity (AID 2283055);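 note: VCAM-1 protein level quantified by ELISA on the cells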
Conditions: primary human coronary artery smooth muscle cells; actives raise or lower the signal

Structure (SMILES) | outcome | AC50
CN(c1nccc(=O)[nH]1)C1CCN(c2nc3ccccc3n2Cc2ccc(F)cc2)CC1 | inactive | 
CCCCCCCCCCCCCCCC(=O)OC/C=C(C)/C=C/C=C(C)/C=C/C1=C(C)CCCC1(C)C |  | 0.0326 µM (active)
CC(=O)c1c(C)c([N+](=O)[O-])c(C(C)(C)C)c([N+](=O)[O-])c1C | inactive | 
CC(=O)C1(C)CC2=C(CCCC2(C)C)CC1C (stereo unspecified) |  | 11.4 µM (active)
Oc1c(Cl)cc(Cl)c(Cl)c1Cc1c(O)c(Cl)cc(Cl)c1Cl |  | 9.96 µM (active)
CCN(CC)C(=O)N(CC)CC | inactive | 
CC1(C)C2=CCCC(C)(C)[C@]23CC[C@H]1C3 |  | 30.8 µM (active)
COc1ccc(CCN2CCC(Nc3nc4ccccc4n3Cc3ccc(F)cc3)CC2)cc1 | inactive | 
COc1ccc(OC)c(N=Nc2c(O)ccc3ccccc23)c1 |  | 20 µM (active)
CC(C)(C)CC(C)(C)c1ccc(OCCOCC[N+](C)(C)Cc2ccccc2)cc1 |  | 8.31 µM (active)
O=C1OC2(c3ccccc31)c1ccc(O)c(Br)c1Oc1c2ccc(O)c1Br | inactive | 
c1ccc2cc(Nc3ccc(Nc4ccc5ccccc5c4)cc3)ccc2c1 | inactive | 
C1=CC2C3C=CC(C3)C2C1 (stereo unspecified) | inactive | 
O=C1c2ccccc2C(=O)c2c(O)ccc(O)c21 |  | 5.44 µM (active)
C=CC(C)(O)CCC=C(C)C (stereo unspecified) | inactive | 
C=C(C)C(=O)OCCOCCOCCOCCOC(=O)C(=C)C | inactive | 
CS(=O)(=O)OCCCCOS(C)(=O)=O | inactive | 
CCCCN(CCCC)C(=O)N(CCCC)CCCC |  | 12.8 µM (active)
Cc1cc(CCC(=O)OCCOCCOCCOC(=O)CCc2cc(C)c(O)c(C(C)(C)C)c2)cc(C(C)(C)C)c1O | inactive | 
CC(CN=Cc1ccccc1O)N=Cc1ccccc1O (stereo unspecified) | inactive | 
C=C(C)C(=O)OCC(CC)(COC(=O)C(=C)C)COC(=O)C(=C)C | inactive | 
CS(=O)(=O)c1ccc(C2=C(c3ccccc3)C(=O)OC2)cc1 | inactive | 
CCC(C)c1cc([N+](=O)[O-])cc([N+](=O)[O-])c1OC(=O)OC(C)C (stereo unspecified) |  | 32.1 µM (active)
